Measured values taken from PubChem BioAssay (EPA / NIEHS).
Where “and” joins values, the source holds several entries; their conditions need not be identical. Identical values can stand only once. Results filed as inconclusive are left out. Some compounds were tested as several samples or in several runs, with calls that do not always agree. Calls of active or inactive are those of the source. How the source made its calls, unless noted: active means hit-call score of the fitted dose curve at least 0.9, where 1 is the maximum; inconclusive means response in the unintended direction; inactive means score below 0.9.

Key:
[1] = molecular target: Bile acid receptor (Homo sapiens) (UniProt Q96RI1); assay: ATG_FXR_TRANS: Attagene TRANS-FACTORIAL HepG2 Assay for Farnesoid X Receptor (FXR) (AID 2282979); details: HepG2 Attagene TRANS FXR-GAL4 reporter transcription;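 further: hits raise reporter mRNA above DMSO so AC50 marks FXR activation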
How it was run: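 Chimeric FXR-GAL4 activity in transiently transfected human HepG2 liver cells is scored as induction of reporter mRNA after 24 h of dosing. Detection uses RT-PCR with fluorescent labelling and capillary electrophoresis, with DMSO serving as baseline.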

[2] = molecular target: Oxysterols receptor LXR-alpha (Homo sapiens) (UniProt Q13133); assay: ATG_LXRa_TRANS: Attagene TRANS-FACTORIAL HepG2 Assay for human Liver X Receptor alpha (LXRa) (AID 2282980); details: HepG2 Attagene TRANS reporter, LXRa transactivation
How it was run: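 Transient HepG2 transfectants, 24 h dosing, RT-PCR/CE mRNA reporter quantitation; gain-of-signal vs DMSO.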

[3] = molecular target: Oxysterols receptor LXR-beta (Homo sapiens) (UniProt P55055); assay: ATG_LXRb_TRANS: Attagene TRANS-FACTORIAL HepG2 Assay for human Liver X Receptor beta (LXRb) (AID 2282981); details: HepG2 Attagene TRANS GAL4-LXRb reporter, mRNA
How it was run: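 HepG2 cells transiently transfected with GAL4-UAS reporter units for chimeric NR-Gal4 proteins, dosed for 24 h. Reporter transcripts measured by RT-PCR and capillary electrophoresis; gain-of-signal fitting relative to DMSO.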

[4] = molecular target: Hepatocyte nuclear factor 4-alpha (Homo sapiens) (UniProt P41235); assay: ATG_HNF4a_TRANS: Attagene TRANS-FACTORIAL HepG2 Assay for human Hepatocyte Nuclear Factor 4 alpha (HNF4a) (AID 2282982); details: HepG2 HNF4a transactivation reporter, mRNA readout
How it was run: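 HepG2 cells transiently transfected with HNF4a-Gal4 chimera and GAL4-UAS reporter units, dosed for 24 h. Reporter mRNA measured by RT-PCR, fluorescent primer extension and capillary electrophoresis; gain-of-signal fitted relative to DMSO.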

[5] = ATG_M_06_TRANS: Attagene TRANS-FACTORIAL HepG2 Assay for M06 Transcription Factor (Internal Marker) (AID 2282983); details: HepG2 Attagene TRANS M06 internal marker reporter;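 further: reporter transcript level by RT-PCR then capillary electrophoresis fluorescence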
How it was run: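 Measured by capillary electrophoresis of fluorescently labelled RT-PCR products, this endpoint reflects reporter mRNA in HepG2 cells harbouring exogenous NR-GAL4 reporter constructs after 24 h exposure, with DMSO as baseline.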

[6] = molecular target: Nuclear receptor subfamily 4 group A member 2 (Homo sapiens) (UniProt P43354); assay: ATG_NURR1_TRANS: Attagene TRANS-FACTORIAL HepG2 Assay for human Nuclear Receptor Related Protein 1 (NURR1) (AID 2282985); details: HepG2 Attagene TRANS reporter, mRNA readout
How it was run: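 HepG2 cells transiently transfected with NURR1-Gal4 chimera and GAL4-UAS reporter units; after 24 hr compound exposure, reporter mRNA quantified by RT-PCR and capillary electrophoresis; gain of signal fitted against DMSO.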

[7] = molecular target: Transcriptional activator Myb (Homo sapiens) (UniProt P10242); assay: ATG_Myb_CIS: Attagene CIS-FACTORIAL HepG2 Assay for human Myeloblastosis (Myb) Proto-Oncogene Transcription Factor (AID 2282986; active means hit-call score of the fitted dose curve at least 0.9, where 1 is the maximum; inactive means score below 0.9); details: HepG2 Attagene CIS-FACTORIAL Myb reporter transcription; actives raise or lower the signal
How it was run: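 Multiplexed cis-reporter system in HepG2: transient transfection, 24 h treatment, mRNA readout by RT-PCR and capillary electrophoresis. Both increases and decreases are scored versus DMSO negative control.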

[8] = molecular target: Nuclear respiratory factor 1 (Homo sapiens) (UniProt Q16656); assay: ATG_NRF1_CIS: Attagene CIS-FACTORIAL HepG2 Assay for human Nuclear Respiratory Factor 1 (NRF1) Orphan Gene (AID 2282987; active means hit-call score of the fitted dose curve at least 0.9, where 1 is the maximum; inactive means score below 0.9); details: HepG2 NRF1 cis-element reporter, Attagene multiplex; actives raise or lower the signal
How it was run: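 Endogenous factor activity was captured via cis-element-driven reporter transcripts in HepG2 cells. Following 24 h chemical treatment, transcripts were quantified by RT-PCR and capillary electrophoresis.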

[9] = ATG_M_32_TRANS: Attagene TRANS-FACTORIAL HepG2 Assay for M32 Transcription Factor (Internal Marker) (AID 2282984); details: HepG2 Attagene TRANS M32 internal marker reporter
How it was run: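 HepG2 cells transiently transfected with GAL4-UAS reporter units, dosed for 24 hours. Reporter mRNA quantified by RT-PCR, 6-FAM labelling, HpaI digestion and capillary electrophoresis; internal-marker signal fitted upward relative to DMSO.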

Measured: AC50

Sequence of Transcriptional activator Myb (Homo sapiens) (P10242 whole entry, looked up): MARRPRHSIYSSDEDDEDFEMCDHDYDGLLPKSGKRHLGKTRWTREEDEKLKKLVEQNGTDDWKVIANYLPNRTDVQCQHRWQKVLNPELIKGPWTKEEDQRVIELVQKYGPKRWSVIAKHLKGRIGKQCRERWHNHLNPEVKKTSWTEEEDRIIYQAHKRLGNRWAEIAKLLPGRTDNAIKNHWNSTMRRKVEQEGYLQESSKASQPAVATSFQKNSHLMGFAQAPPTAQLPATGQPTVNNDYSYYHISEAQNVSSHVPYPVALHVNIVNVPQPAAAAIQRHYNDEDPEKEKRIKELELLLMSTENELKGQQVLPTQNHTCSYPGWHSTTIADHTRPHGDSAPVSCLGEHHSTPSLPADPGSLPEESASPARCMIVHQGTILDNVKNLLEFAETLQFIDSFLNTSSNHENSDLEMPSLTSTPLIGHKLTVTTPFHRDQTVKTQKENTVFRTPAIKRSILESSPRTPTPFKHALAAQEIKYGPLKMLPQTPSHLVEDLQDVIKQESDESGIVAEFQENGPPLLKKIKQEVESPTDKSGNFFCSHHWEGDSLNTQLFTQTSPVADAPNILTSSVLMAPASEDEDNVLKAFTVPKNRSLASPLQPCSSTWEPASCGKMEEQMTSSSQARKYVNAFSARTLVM
Sequence of Oxysterols receptor LXR-beta (Homo sapiens) (P55055 whole entry, looked up, the tested form may be a part): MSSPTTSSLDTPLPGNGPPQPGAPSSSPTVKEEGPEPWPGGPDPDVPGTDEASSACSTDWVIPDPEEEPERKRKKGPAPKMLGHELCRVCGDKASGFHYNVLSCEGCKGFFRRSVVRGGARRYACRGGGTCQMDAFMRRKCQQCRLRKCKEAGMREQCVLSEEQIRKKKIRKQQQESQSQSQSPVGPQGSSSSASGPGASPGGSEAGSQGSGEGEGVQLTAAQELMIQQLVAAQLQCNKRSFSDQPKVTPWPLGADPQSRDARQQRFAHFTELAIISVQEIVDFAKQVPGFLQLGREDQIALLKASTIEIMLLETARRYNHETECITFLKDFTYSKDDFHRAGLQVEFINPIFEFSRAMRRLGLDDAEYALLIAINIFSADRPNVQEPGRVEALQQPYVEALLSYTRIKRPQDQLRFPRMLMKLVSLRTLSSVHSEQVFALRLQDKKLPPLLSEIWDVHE
Sequence of Hepatocyte nuclear factor 4-alpha (Homo sapiens) (P41235 whole entry, looked up, the tested form may be a part): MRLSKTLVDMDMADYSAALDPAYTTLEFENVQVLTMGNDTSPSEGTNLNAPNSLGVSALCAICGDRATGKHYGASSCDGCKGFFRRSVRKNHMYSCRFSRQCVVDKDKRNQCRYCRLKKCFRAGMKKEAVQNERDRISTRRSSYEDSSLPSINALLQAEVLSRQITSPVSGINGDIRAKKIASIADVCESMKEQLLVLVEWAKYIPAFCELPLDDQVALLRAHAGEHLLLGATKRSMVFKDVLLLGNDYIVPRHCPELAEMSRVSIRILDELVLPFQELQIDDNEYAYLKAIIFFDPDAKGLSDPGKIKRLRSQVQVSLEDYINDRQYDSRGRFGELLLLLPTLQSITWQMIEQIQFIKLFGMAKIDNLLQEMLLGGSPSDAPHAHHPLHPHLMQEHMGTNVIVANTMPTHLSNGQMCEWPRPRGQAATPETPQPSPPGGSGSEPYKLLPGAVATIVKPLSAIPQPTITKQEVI
Sequence of Nuclear respiratory factor 1 (Homo sapiens) (Q16656 whole entry, looked up): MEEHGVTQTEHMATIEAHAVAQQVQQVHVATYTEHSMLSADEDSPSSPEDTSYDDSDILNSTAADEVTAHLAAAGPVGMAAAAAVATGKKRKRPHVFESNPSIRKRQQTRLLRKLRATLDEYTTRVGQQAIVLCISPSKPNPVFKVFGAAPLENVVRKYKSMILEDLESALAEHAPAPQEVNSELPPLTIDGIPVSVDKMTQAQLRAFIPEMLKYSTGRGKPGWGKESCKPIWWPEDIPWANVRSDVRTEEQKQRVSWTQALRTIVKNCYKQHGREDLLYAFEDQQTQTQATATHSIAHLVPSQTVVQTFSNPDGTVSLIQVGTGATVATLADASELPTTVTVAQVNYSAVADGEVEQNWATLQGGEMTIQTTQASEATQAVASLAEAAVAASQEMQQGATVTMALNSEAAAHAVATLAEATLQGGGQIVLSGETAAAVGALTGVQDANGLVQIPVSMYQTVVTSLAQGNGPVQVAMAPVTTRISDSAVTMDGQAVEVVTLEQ
Sequence of Bile acid receptor (Homo sapiens) (Q96RI1 whole entry, looked up, the tested form may be a part): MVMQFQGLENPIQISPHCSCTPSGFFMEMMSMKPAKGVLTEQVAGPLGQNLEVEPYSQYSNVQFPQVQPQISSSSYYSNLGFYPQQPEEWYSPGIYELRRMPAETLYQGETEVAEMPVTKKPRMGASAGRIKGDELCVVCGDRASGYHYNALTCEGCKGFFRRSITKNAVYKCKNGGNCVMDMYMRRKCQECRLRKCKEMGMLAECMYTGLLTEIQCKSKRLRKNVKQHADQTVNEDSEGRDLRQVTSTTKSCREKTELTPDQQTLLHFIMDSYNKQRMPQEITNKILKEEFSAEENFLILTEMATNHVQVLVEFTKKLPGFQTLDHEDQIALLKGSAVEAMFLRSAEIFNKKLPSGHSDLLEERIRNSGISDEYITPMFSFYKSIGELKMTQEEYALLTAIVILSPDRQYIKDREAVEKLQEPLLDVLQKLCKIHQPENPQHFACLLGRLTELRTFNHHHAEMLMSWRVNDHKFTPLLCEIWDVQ
Sequence of Nuclear receptor subfamily 4 group A member 2 (Homo sapiens) (P43354 whole entry, looked up, the tested form may be a part): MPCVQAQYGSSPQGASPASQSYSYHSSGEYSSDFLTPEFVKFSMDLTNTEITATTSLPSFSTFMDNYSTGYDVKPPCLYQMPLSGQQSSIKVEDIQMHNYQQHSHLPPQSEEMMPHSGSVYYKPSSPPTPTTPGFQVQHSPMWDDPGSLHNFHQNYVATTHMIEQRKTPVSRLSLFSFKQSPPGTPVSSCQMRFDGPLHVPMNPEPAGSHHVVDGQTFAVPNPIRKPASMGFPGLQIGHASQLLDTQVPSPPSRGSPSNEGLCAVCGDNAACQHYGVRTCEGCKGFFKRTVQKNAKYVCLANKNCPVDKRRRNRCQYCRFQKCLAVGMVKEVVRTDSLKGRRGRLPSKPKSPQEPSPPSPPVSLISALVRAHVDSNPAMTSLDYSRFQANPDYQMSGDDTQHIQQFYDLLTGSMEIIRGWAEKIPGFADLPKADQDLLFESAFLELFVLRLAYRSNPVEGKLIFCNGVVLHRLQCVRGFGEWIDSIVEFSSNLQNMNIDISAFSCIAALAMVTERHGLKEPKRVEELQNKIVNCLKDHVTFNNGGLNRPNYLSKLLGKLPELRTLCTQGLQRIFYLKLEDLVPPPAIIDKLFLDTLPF
Sequence of Oxysterols receptor LXR-alpha (Homo sapiens) (Q13133 whole entry, looked up): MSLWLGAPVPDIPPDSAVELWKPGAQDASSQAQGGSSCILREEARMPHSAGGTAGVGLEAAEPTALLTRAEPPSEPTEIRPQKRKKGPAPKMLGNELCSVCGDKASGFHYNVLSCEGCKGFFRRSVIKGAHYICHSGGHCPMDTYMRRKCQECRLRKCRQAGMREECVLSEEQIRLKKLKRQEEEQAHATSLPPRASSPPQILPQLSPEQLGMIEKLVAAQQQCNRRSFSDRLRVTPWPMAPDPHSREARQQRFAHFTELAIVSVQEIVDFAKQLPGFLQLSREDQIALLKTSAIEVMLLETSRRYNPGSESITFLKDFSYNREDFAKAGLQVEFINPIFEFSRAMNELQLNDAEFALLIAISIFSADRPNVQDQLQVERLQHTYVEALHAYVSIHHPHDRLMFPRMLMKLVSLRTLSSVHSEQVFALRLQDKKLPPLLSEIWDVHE

O=C1c2ccc(O)c(O)c2C(=O)c2c(O)ccc(O)c21
not listed: [9]
inactive: all other assays above

CC1CCC(C(=O)O)CC1 (configuration not stated)
not listed: [5] | [6]
inactive: all other assays above

Brc1ccc(Oc2ccc(Br)cc2Br)cc1
not listed: [4] | [6] | [9]
inactive: all other assays above

O=C(Nc1ccc(Cl)c(Cl)c1)c1cc(Cl)cc(Cl)c1O
active: [1] 3.82 µM
not listed: [6]
inactive: all other assays above

O=C(CC(=O)C(F)(F)C(F)(F)C(F)(F)F)c1cccs1
active: [7] 50 µM
inactive: [1] | [2] | [3] | [4] | [9] | [6] | [7] | [8]

C=CC(=O)OCCC(F)(F)C(F)(F)C(F)(F)C(F)(F)C(F)(F)C(F)(F)C(F)(F)C(F)(F)F
not listed: [5]
inactive: all other assays above

C=CC(=C)CC/C=C(\C)CCC=C(C)C
not listed: [4] | [6]
inactive: all other assays above

O=C(O)C(F)(F)OC(F)(F)C(F)(F)OC(F)(F)C(F)(F)OC(F)(F)C(F)(F)C(F)(F)C(F)(F)F
active: [1] 27 µM | [4] 84.7 µM | [6] 13.4 µM and 16.6 µM
inactive: [1] | [2] | [3] | [4] | [5] | [9] | [7] | [8]

C[N+](C)(CCCNS(=O)(=O)CCC(F)(F)C(F)(F)C(F)(F)C(F)(F)C(F)(F)C(F)(F)F)CC(=O)[O-]
inactive: all assays above

O=C(O)CN(CCCN(CC(=O)O)CC(=O)O)CC(=O)O
not listed: [6] | [9]
inactive: all other assays above

COC1=CC(=O)C[C@@H](C)[C@]12Oc1c(Cl)c(OC)cc(OC)c1C2=O
not listed: [5]
inactive: all other assays above

CC(=O)CC(C)C
not listed: [6] | [9]
inactive: all other assays above

CCCCCCOC(=O)c1ccc(O)cc1
active: [6] 51.4 µM | [8] 58.5 µM
inactive: all other assays above

CCO[Si](CCC1CCC2OC2C1)(OCC)OCC (configuration not stated)
not listed: [4] | [6]
inactive: all other assays above

CC(O)COc1ccccc1 (configuration not stated)
active: [3] 26.1 µM
not listed: [5] | [6]
inactive: all other assays above

O=C1c2ccccc2C(=O)c2c(O)c(O)cc(O)c21
not listed: [5] | [6]
inactive: all other assays above

c1ccc(CNc2ncnc3c2ncn3C2CCCCO2)cc1 (configuration not stated)
inactive: all assays above

FC(F)(F)C(F)(F)C(F)(F)Br
not listed: [5] | [6]
inactive: all other assays above

CCCCCCCCCCCCCC[n+]1ccccc1
active: [3] 53.6 µM | [4] 100 µM | [9] 47 µM | [6] 9.84 µM
inactive: [1] | [2] | [7] | [8]

C=CC(=O)OCCN(CC)CC
not listed: [5] | [6]
inactive: all other assays above

OCC(CO)(CBr)CBr
not listed: [5]
inactive: all other assays above

O=C(F)C(F)(F)C(F)(F)C(F)(F)C(F)F
inactive: all assays above

COc1ccccc1NC(=O)c1cc2ccccc2cc1O
active: [7] 121 µM
not listed: [6]
inactive: all other assays above

O=C1C=CC(=O)N1c1cccc(N2C(=O)C=CC2=O)c1
not listed: [6]
inactive: all other assays above

O=CC(F)(F)C(F)(F)C(F)(F)F
not listed: [5]
inactive: all other assays above
